Data reported in PubChem BioAssay AID2685 (National Center for Advancing Translational Sciences (NCATS), 2010).
Where “and” joins values, the source holds several entries; their conditions need not be identical. Equal entries are not always repeated. Out of some 320,000 compounds screened, about 2,100 (0.66%) were called active. Not shown: some 53% with an inconclusive outcome. Calls follow the shape of the dose curve; as a rule, active = well fitted inhibition curve with a large enough effect in the signal ratio, with a control signal flat (not every such curve was filed as active); inconclusive = small, poorly fitted or top-dose-only effect, or effect the other way, or a change in a side signal; inactive = flat fitted curve, though single readings scatter; the % refers to the signal ratio. The full list was thinned out, with actives kept by preference.
Potency is read from the fitted curve at half-maximal effect.

Assay: qHTS Assay for Lipid Storage Modulators in Drosophila S3 Cells;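 as to cell number change: cells counted by Cell Tracker Red CMTPX staining in the red channel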; as to lipid storage change, negative = inhibition: % is scaled to controls: 0 for no effect and ±100 for the full control effect
Conditions: BODIPY lipid droplet fluorescence, 18-24 h, cells fed with added oleic acid; cell number change: measured here: cell count max response; series mostly up to 46.1 µM
In short: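 Drosophila S3 cells got compounds at several concentrations plus oleic acid (400 uM solution). Laser-scanning cytometry with 488 nm excitation read lipid droplets at 500-530 nm and cells at 575-640 nm. Percent activity was relative to 20 uM Triacsin C.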
With `Cc1ccccc1-n1c(Cn2c(=O)sc3ccccc32)nnc1SCC(=O)N1CCOCC1` the Potency was “inactive” and the cell number change was -4.41%. In the case of `COc1ccc(NC(=O)Cn2cnc3c(nnn3-c3ccc(C)cc3)c2=O)cc1`, the cell number change was -12.8% and the lipid storage change, negative = inhibition was -12.6% [at 9.22 µM] (inactive). With `Cc1ccc[n+](CC(=O)c2ccc(Cl)cc2)c1` the Potency was “inactive” and the cell number change was 2.36%. For `Cc1nc2ccccn2c1C(=O)NNC(=O)Nc1cccc(C(F)(F)F)c1`, the Potency was 1.46 µM (active) and the cell number change was -6.44%. For `COC(=O)c1ccccc1NC(=O)COC(=O)CO/N=C(\C)c1ccc2c(c1)OCO2`, the Potency was “inactive” and the cell number change was -2.37%. For `CC(C(=O)N1CCc2ccccc2C1)N(c1ccccc1)S(C)(=O)=O` (stereo unspecified), the Potency was 2.06 µM (active) and the cell number change was -18%. For `Clc1cc(CSc2ccccc2)nc(-c2ccccc2)n1`, the Potency was “inactive”. For `COc1ccc(C)cc1NS(=O)(=O)c1ccc2c(c1)N(C(C)=O)CCO2`, the Potency was “inactive” and the cell number change was 6.45%. With `CN(C)C(CNC(=S)Nc1cccc(Cl)c1)c1cccnc1` (stereo unspecified) the Potency was “inactive” and the cell number change was -7.59%. In the case of `CCS(=O)(=O)c1ccc2c(c1)NC(=O)C(CCO)O2` (stereo unspecified), the Potency was “inactive” and the cell number change was 7.6%. For `O=C(Nc1cccc([N+](=O)[O-])c1)c1ccccc1`, the Potency was “inactive” and the cell number change was -11.6%. In the case of `CCOc1ccc(NC(=O)CN(C)C(=O)c2ccc(COc3ccccc3)o2)cc1OCC`, the Potency was “inactive” and the cell number change was 24.1%. With `COC(=O)c1ccc(NC(=O)CCNS(=O)(=O)c2cccc3nonc23)cc1` the Potency was “inactive” and the cell number change was 6.69%. With `Cc1c(C(=O)N2CCN(C(=O)c3ccccc3)CC2)oc2ccc(F)cc12` the Potency was 1.84 µM (active) and the cell number change was -15.5%. With `COc1ccccc1NC(=O)C(C)OC(=O)CCCN=C1NS(=O)(=O)c2ccccc21` (stereo unspecified) the Potency was “inactive”. With `O=Cc1ccc(N2N=C(c3ccccc3)CC2c2ccccc2)cc1` (stereo unspecified) the Potency was “inactive” and the cell number change was -15.5%. With `COc1ccc(CCNC(=O)C(=O)N2CCCCC2)cc1OC` the Potency was “inactive” and the cell number change was 6.42%. In the case of `COc1ccc(CC(=O)NNC(=O)c2ccco2)cc1OC`, the Potency was “inactive” and the cell number change was -12.7%. In the case of `Cc1oc(-c2ccoc2)nc1CN(Cc1ccccc1)CC1CC1`, the Potency was “inactive” and the cell number change was 1.56%. In the case of `CCN(CC)c1ccc(/C=C2\CCC(/C=C(\C#N)C(=O)Nc3ccccc3F)=C2N2CCOCC2)cc1`, the Potency was 0.58 µM (active) and the cell number change was 1.95%. In the case of `Cc1cc(C)n(CCCN2C(=O)c3cccc4cccc(c34)C2=O)n1`, the Potency was “inactive”. With `COc1ccccc1C1C(C#N)=C(N)N(c2cccnc2)C2=C1C(=O)CC(C)(C)C2` (stereo unspecified) the Potency was “inactive” and the cell number change was -3.09%. For `CC(=O)c1sc2nsc(SCCN3CCCCC3)c2c1N`, the Potency was “inactive” and the cell number change was 1.58%. With `O=c1[nH]c2ccccc2nc1C(Cl)c1ccccc1` (stereo unspecified) the Potency was “inactive” and the cell number change was 23.2%. With `CCOC(=O)c1sc2nc3n(c(=O)c2c1C)CCC3` the Potency was “inactive” and the cell number change was 7.44%. For `CCOCCCNC(c1ccccc1)c1ccncc1` (stereo unspecified), the Potency was “inactive” and the cell number change was 7.02%. For `CC(=O)C1=C(O)C(=O)N(CCc2c[nH]c3ccccc23)C1c1cccc(O)c1` (stereo unspecified), the Potency was 20.6 µM (active) and the cell number change was -19.8%. With `Cc1cccc(NC(=O)c2ccc(-c3ccccc3[N+](=O)[O-])o2)c1` the Potency was “inactive” and the cell number change was 15.3%. For `Cc1ccc(OCCCCN2CCc3ccccc3C2)cc1`, the Potency was “inactive” and the cell number change was -8.99%. With `COc1cccc2sc(NNC(=O)COc3ccccc3)nc12` the cell number change was 5.71% and the lipid storage change, negative = inhibition was -1.29% [at 9.22 µM] (inactive). With `CCCNC(=O)CCCCn1c(=S)[nH]c2c([nH]c3ccc(OC)cc32)c1=O` the Potency was “inactive” and the cell number change was 24.9%. In the case of `CCOc1ccc2c(c1)C(C)=CC(C)(C)N2S(=O)(=O)c1ccc(NC(C)=O)cc1`, the Potency was 7.31 µM (active) and the cell number change was -18.1%. In the case of `O=C1COc2ccc(C(=O)CSc3ccccc3C(=O)O)cc2N1`, the Potency was “inactive” and the cell number change was 8.27%. For `CC(C)(C)OC(=O)NCCCC(CCCNC(=O)OC(C)(C)C)C(=O)O`, the Potency was 16.4 µM (active) and the cell number change was -6.12%. For `O=C1/C(=N\S(=O)(=O)c2cccs2)C([n+]2cccc(Cc3ccccc3)c2)=C([O-])c2ccccc21`, the Potency was 20.6 µM (active) and the cell number change was -9.11%. With `CCn1cc(CN2CCN(Cc3ccc(OC)c(C)c3C)C(CCO)C2)c(C)n1` (stereo unspecified) the Potency was “inactive” and the cell number change was 2.86%. For `CC(Nc1nc2ncn(Cc3ccccc3)c2c(=O)[nH]1)C(=O)O` (stereo unspecified), the Potency was “inactive” and the cell number change was -0.475%. For `C[C@]12C=CC(=O)C=C1CC[C@@H]1[C@@H]2C(=O)C[C@@]2(C)[C@H]1CC[C@]2(O)C(=O)CO`, the Potency was “inactive” and the cell number change was 21.3% and -3.16%. For `O=C(Oc1ccccc1)c1ccccc1OS(=O)(=O)c1ccccc1`, the Potency was 0.517 µM (active). For `CCn1c(C)[n+](CC)c2ccc(C(=O)N(C)c3ccccc3)cc21`, the Potency was “inactive” and the cell number change was 19.5%. For `CC(C)c1ccc(CN2C(=O)NC3(CCCCCC3)C2=O)cc1`, the Potency was 18.4 µM (active) and the cell number change was 2.7%. With `Cc1nn(CC(=O)NCc2cccnc2)c(C)c1[N+](=O)[O-]` the Potency was “inactive” and the cell number change was 15.3%. In the case of `COc1ccc(NC(=O)NCCCCc2ccccc2)cc1`, the Potency was “inactive” and the cell number change was -11.6%. For `O=C(CCOc1ccccc1)Nc1ccc(S(=O)(=O)N2CCCC2)cc1`, the Potency was “inactive” and the cell number change was -12%. In the case of `CCCCN1C(=O)C2NN=C(C(=O)OC)C2C1=O` (stereo unspecified), the Potency was “inactive” and the cell number change was 1.06%. For `CN1CCN(C(=O)/C=C/c2ccc([N+](=O)[O-])o2)CC1`, the Potency was 32.6 µM (active) and the cell number change was -21.6%. For `CC(C)(C)C(=O)COC(=O)c1ccc(O)cc1`, the Potency was “inactive” and the cell number change was 15.5%. For `COc1ccccc1N(CC(=O)NCc1ccc(F)cc1)C(=O)CCC(=O)Nc1nccs1`, the Potency was “inactive” and the cell number change was -10.4%. For `O=C(N1CCCCC1)C12CC3CC(C1)CC(C(=O)N1CCCCC1)(C3)C2`, the Potency was “inactive” and the cell number change was 5%. With `Cc1onc(-c2c(F)cccc2Cl)c1C(=O)ONC(=O)c1ccccc1` the Potency was “inactive” and the cell number change was 10.6%.
